According to PubChem BioAssay (Tox21):
Where “and” joins values, the source holds several entries; their conditions need not be identical. Equal entries are not always repeated. Values without a mark were called inactive. Inconclusive results are not listed. Where a call stands in place of a potency, no number is given. Calls of active or inactive are those of the source. Calls follow the shape of the full dose curve.

Key:
[1] = target: Acetylcholinesterase (Homo sapiens) (UniProt P22303); test: Acetylcholinesterase (AChE) small molecule antagonists: colormetric cell-based qHTS assay (AID 1347395); also: nearly all actives have a fitted effect of over 30% in size; also: potency is read from the fitted curve at half-maximal effect
Outline: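 In this cell-based qHTS, attached SH-SY5Y cells were treated with test chemicals for 30 min, after which acetylthiocholine hydrolysis was followed by DTNB colour development over 90 min at 37 C.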

[2] = target: Acetylcholinesterase (Homo sapiens) (UniProt P22303); test: Acetylcholinesterase (AChE) small molecule antagonists: enzyme-based qHTS assay with human liver microsomes (AID 1347399); settings: Potency: qHTS inhibition; outcome: qHTS inhibition; also: nearly all actives have a fitted effect of over 60% in size
Outline: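 Recombinant human AChE (50 mU/mL in the enzyme mix) and human liver microsomes (0.25 mg/mL final) were preincubated with compound and NADPH (0.25 mg/mL final) for 30 min at 37 C. Acetylthiocholine/DTNB was then added; thiocholine was read colorimetrically after 10 min at room temperature.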

[3] = target: Acetylcholinesterase (Homo sapiens) (UniProt P22303); test: Acetylcholinesterase (AChE) small molecule antagonists: fluorescence cell-based qHTS assay (AID 1347398); settings: Potency: AChE activity; outcome: AChE activity; also: nearly all actives have a fitted effect of over 50% in size; also: potency is read from the fitted curve at half-maximal effect
Outline: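 Cells (SH-SY5Y) attached overnight, were dosed with compound or DMSO vehicle for 30 min at 37 C, and then incubated 40 min at room temperature with acetylthiocholine and Thiolite Green; green fluorescence indexed AChE activity.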

[4] = target: Acetylcholinesterase (Homo sapiens) (UniProt P22303); test: Acetylcholinesterase (AChE) small molecule antagonists: enzyme-based qHTS assay (AID 1347397); settings: Potency: AChE enzyme activity inhibition; outcome: AChE enzyme activity inhibition; also: nearly all actives have a fitted effect of over 55% in size; also: potency is read from the fitted curve at half-maximal effect
Outline: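 In this quantitative HTS, compounds from the Tox21 10K collection were preincubated 30 min at ambient temperature with recombinant human AChE dispensed at 50 mU/mL. Hydrolysis of acetylthiocholine was then followed for 10 min by DTNB colour development.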

Acetylcholinesterase (Homo sapiens), sequence (P22303 whole entry, looked up): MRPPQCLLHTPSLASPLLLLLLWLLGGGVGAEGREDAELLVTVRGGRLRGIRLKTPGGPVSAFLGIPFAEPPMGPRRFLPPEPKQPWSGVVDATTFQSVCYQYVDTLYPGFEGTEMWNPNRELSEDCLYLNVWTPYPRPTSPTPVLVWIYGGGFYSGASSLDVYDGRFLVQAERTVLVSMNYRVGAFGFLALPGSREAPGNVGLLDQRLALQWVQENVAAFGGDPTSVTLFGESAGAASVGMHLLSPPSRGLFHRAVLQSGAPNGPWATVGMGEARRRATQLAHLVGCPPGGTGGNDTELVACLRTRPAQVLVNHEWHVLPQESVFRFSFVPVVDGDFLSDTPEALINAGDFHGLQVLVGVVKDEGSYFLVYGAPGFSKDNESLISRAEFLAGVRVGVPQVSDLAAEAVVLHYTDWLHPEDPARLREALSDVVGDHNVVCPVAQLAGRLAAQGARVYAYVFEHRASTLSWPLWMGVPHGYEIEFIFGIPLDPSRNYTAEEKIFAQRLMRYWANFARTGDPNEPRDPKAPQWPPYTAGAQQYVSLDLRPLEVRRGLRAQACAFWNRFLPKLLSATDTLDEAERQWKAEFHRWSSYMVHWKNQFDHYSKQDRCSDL

Clc1ccc(C(Cn2ccnc2)OCc2ccsc2Cl)c(Cl)c1 (configuration not stated)
Potency [1]: inactive | Potency [2]: inactive

CC(Cc1ccc(O)c(O)c1)C(C)Cc1ccc(O)c(O)c1 (configuration not stated)
Potency [1]: inactive | Potency [2]: inactive

O=S(=O)(O)c1cc(S(=O)(=O)O)c2ccc3c(S(=O)(=O)O)cc(S(=O)(=O)O)c4ccc1c2c43
activity, negative = inhibition [1]: -7.76% [at 23.6 µM] | activity change, negative = inhibition [2]: 2.76% [at 23.6 µM]

CSc1ccc2c(c1)C(N1CCN(C)CC1)Cc1ccccc1S2 (configuration not stated)
Potency [1]: inactive | Potency [2]: inactive

CCCCC1C(=O)N(c2ccccc2)N(c2ccc(O)cc2)C1=O (configuration not stated)
Potency [1]: inactive | Potency [3]: inactive | Potency [2]: inactive

Cc1ccc(O)c(O)c1
Potency [1]: inactive | Potency [2]: inactive

CCOc1cc(N)c(Cl)cc1C(=O)NCC1CN(Cc2ccc(F)cc2)CCO1 (configuration not stated)
Potency [1]: inactive | Potency [2]: inactive

Clc1ccc(C(Cn2ccnc2)OCc2c(Cl)cccc2Cl)c(Cl)c1 (configuration not stated)
Potency [1]: inactive | Potency [2]: inactive

C=CCc1cc(S(=O)(=O)c2ccc(O)c(CC=C)c2)ccc1O
Potency [1]: inactive | Potency [2]: inactive

O=S(=O)(c1ccc(OCc2ccccc2)cc1)c1ccccc1O
Potency [1]: inactive | Potency [3]: inactive | Potency [2]: inactive

Cn1c(=O)cc(Oc2ccc(F)cc2F)c2cnc(NCC(C)(C)O)nc21
Potency [1]: 28.3 µM (active) | Potency [3]: 28.3 µM (active) | Potency [2]: inactive

CCCC(=O)OC[C@@H](OC(=O)CCC)[C@@H](OC(=O)CCC)[C@H](Cn1c2nc(=O)[nH]c(=O)c-2nc2cc(C)c(C)cc21)OC(=O)CCC
Potency [1]: inactive | Potency [2]: inactive

CCOC(=O)c1ccc(NC(=O)CN2CCCCC2)cc1
Potency [1]: 30.9 µM (active) | Potency [2]: inactive

CN1CCCN=C1/C=C/c1cccs1
Potency [1]: 15.5 µM (active) | Potency [2]: inactive

CC(=O)/C=C/C=C1/C2CCC(C2)C1(C)C (configuration not stated)
Potency [1]: 27.5 µM (active) | Potency [2]: inactive

OCCN1CCN(CCCN2c3ccccc3Sc3ccc(Cl)cc32)CC1
Potency [1]: inactive | Potency [2]: inactive

CCCCCCCCCC[N+](C)(CCCCCCCCCC)CCC[Si](OC)(OC)OC
Potency [1]: inactive | Potency [2]: inactive

NC(=O)C1(N2CCCCC2)CCN(CCCN2c3ccccc3CCc3ccc(Cl)cc32)CC1
Potency [1]: inactive | Potency [2]: inactive

CC1CC(=O)NN=C1c1ccc(NCC(C)(C)NCC(O)COc2cc(Cl)ccc2C#N)cc1 (configuration not stated)
Potency [1]: 24.5 µM (active) | Potency [2]: inactive

CCCCc1ccc(N)cc1
Potency [1]: inactive | Potency [2]: inactive

O=C(Cl)c1cc(C(=O)Cl)cc(C(=O)Cl)c1
Potency [1]: inactive | Potency [2]: inactive

CN(CCOc1ccc(NS(C)(=O)=O)cc1)CCc1ccc(NS(C)(=O)=O)cc1
Potency [1]: 17.4 µM (active) | Potency [2]: inactive

O=C(CS(=O)Cc1ccco1)NC/C=C\COc1cc(CN2CCCCC2)ccn1 (configuration not stated)
Potency [1]: 38.9 µM (active) | Potency [2]: inactive

O=C(CCN1CCN2CCCC2C1)N1c2ccccc2Sc2ccc(Cl)cc21 (configuration not stated)
activity, negative = inhibition [1]: 0% [at 23.6 µM] | activity change, negative = inhibition [2]: 1.34% [at 23.6 µM]

CCCCCCCC[P+](CCCCCCCC)(CCCCCCCC)CCCCCCCC
Potency [4]: 22.3 µM (active) | Potency [3]: 62.9 µM (active) | Potency [2]: inactive

CS(=O)(=O)c1ccc([C@@H](C[C@H]2CCC(=O)C2)C(=O)Nc2cnccn2)cc1Cl
Potency [4]: inactive | Potency [3]: inactive | Potency [2]: inactive

CCCOC(=O)c1ccc(O)cc1
Potency [4]: inactive | Potency [3]: inactive | Potency [2]: inactive

CSSc1ccoc1C
Potency [4]: inactive | Potency [3]: inactive | Potency [2]: inactive

CCC(C)C1CCCCC1=O (configuration not stated)
Potency [4]: inactive | Potency [3]: inactive | Potency [2]: inactive

CCCCCCOC(=O)CCCCC(=O)OCCCCCC
Potency [4]: inactive | Potency [3]: inactive | Potency [2]: inactive

Cc1[nH]c(=O)c(C#N)cc1-c1ccncc1
Potency [4]: inactive | Potency [3]: inactive | Potency [2]: inactive

Cc1nccn1CC1CCc2c(c3ccccc3n2C)C1=O (configuration not stated)
Potency [4]: inactive | Potency [3]: 15.5 µM (active) | Potency [2]: inactive

C/C=C1\C(=O)C[C@H]2[C@@H]3CCC4=CC(=O)CC[C@]4(C)[C@H]3CC[C@]12C
Potency [4]: inactive | Potency [3]: inactive | Potency [2]: inactive

[Cl][Eu]([Cl])[Cl]
Potency [4]: inactive | Potency [3]: inactive | Potency [2]: inactive

CCOC(=O)c1cnc2c(cnn2CC)c1NN=C(C)C
Potency [4]: inactive | Potency [3]: inactive | Potency [2]: inactive

Clc1nnc(Cl)c2ccccc12
Potency [4]: inactive | Potency [3]: inactive | Potency [2]: inactive

CC(=O)c1ccc2c(c1)[C@H](NC(=O)c1ccc(F)cc1)[C@@H](O)C(C)(C)O2
Potency [4]: inactive | Potency [3]: inactive | Potency [2]: inactive

CCCOC(=O)c1c(Cl)c(Cl)c(Cl)c(Cl)c1C(=O)OCCC
Potency [4]: inactive | Potency [3]: inactive | Potency [2]: inactive

CCCCCCOC(=O)C(C)CC (configuration not stated)
Potency [4]: inactive | Potency [3]: inactive | Potency [2]: inactive

O=C1CCCCCO1
Potency [4]: inactive | Potency [3]: inactive | Potency [2]: inactive

COC(=O)c1cc(Cl)ccc1[N+](=O)[O-]
Potency [4]: inactive | Potency [3]: inactive | Potency [2]: inactive

CCCCCCCCCCCCCCCCCC[N+](C)(C)Cc1ccccc1
Potency [4]: 28.5 µM (active) | Potency [3]: 71.7 µM (active) | Potency [2]: inactive

CC(=O)Oc1ccc(C(c2ccc(OC(C)=O)cc2)c2ccccn2)cc1
Potency [4]: inactive | Potency [3]: inactive | Potency [2]: inactive

CCOc1ccc(NS(=O)(=O)c2ccc(N)cc2)nn1
Potency [4]: inactive | Potency [3]: inactive | Potency [2]: inactive

CSc1nc(NC2CC2)nc(NC(C)(C)C)n1
Potency [4]: inactive | Potency [3]: inactive | Potency [2]: inactive

O=C1c2ccccc2S(=O)(=O)N1CCCCN1CCN(c2ncccn2)CC1
Potency [4]: inactive | Potency [3]: inactive | Potency [2]: inactive

Nc1cccnc1N
Potency [4]: inactive | Potency [3]: inactive | Potency [2]: inactive

CC(C)=CCC/C(C)=C/CC/C(C)=C/CCC(=O)OC/C=C(\C)CCC=C(C)C
Potency [4]: inactive | Potency [3]: inactive | Potency [2]: inactive

CC(=O)NC(=O)c1ccccc1O
Potency [4]: inactive | Potency [3]: inactive | Potency [2]: inactive

CCCCCCCC(=O)N(C)C
Potency [4]: inactive | Potency [3]: inactive | Potency [2]: inactive

CN1CCN(C2=Nc3ccccc3Oc3ccc(Cl)cc32)CC1
Potency [4]: inactive | Potency [3]: inactive | Potency [2]: inactive

CCC(C)OC(C)CC (configuration not stated)
Potency [4]: inactive | Potency [3]: inactive | Potency [2]: inactive

Cc1ccnc(N)c1
Potency [4]: inactive | Potency [3]: inactive | Potency [2]: inactive

C[C@H](CCC(=O)O)[C@H]1CC[C@H]2[C@@H]3C(=O)C[C@@H]4CC(=O)CC[C@]4(C)[C@H]3CC(=O)[C@]12C
Potency [4]: inactive | Potency [3]: inactive | Potency [2]: inactive

C=C(C)CS(=O)(=O)O
Potency [4]: inactive | Potency [3]: inactive | Potency [2]: inactive

CCN1CCCC1CNC(=O)c1cc(S(=O)(=O)CC)c(N)cc1OC (configuration not stated)
Potency [4]: 15.5 µM (active) | Potency [3]: 13.8 µM (active)

CC(C)CCCCOC(=O)c1ccccc1C(=O)OCCCCC(C)C
Potency [4]: inactive | Potency [3]: inactive | Potency [2]: inactive

CC(CC1c2ccccc2CCc2ccccc21)CN(C)C (configuration not stated)
Potency [4]: inactive | Potency [3]: inactive

CCCCCCCCCCCC(=O)NCCCN(C)C
Potency [4]: inactive | Potency [3]: 31.7 µM (active) | Potency [2]: inactive

OC1(c2ccc(Cl)cc2)CCNCC1
Potency [4]: inactive | Potency [3]: inactive | Potency [2]: inactive

O=C(OCC(COC(=O)c1cccnc1)(COC(=O)c1cccnc1)COC(=O)c1cccnc1)c1cccnc1
Potency [4]: inactive | Potency [3]: inactive | Potency [2]: inactive

CC(C)CCOCc1ccccc1
Potency [4]: inactive | Potency [3]: inactive | Potency [2]: inactive

Nc1ccc(S(=O)(=O)Nc2ccccc2)cc1
Potency [4]: inactive | Potency [3]: inactive | Potency [2]: inactive

CC(=O)OC1CCCCC1C(C)(C)C (configuration not stated)
Potency [4]: inactive | Potency [3]: inactive | Potency [2]: inactive

Cc1cc(OI)c(C(C)C)cc1-c1cc(C(C)C)c(OI)cc1C
Potency [4]: inactive | Potency [3]: inactive | Potency [2]: inactive

CC(=O)OCC(CCn1cnc2cnc(N)nc21)COC(C)=O
Potency [4]: inactive | Potency [3]: inactive | Potency [2]: inactive

CC(CSC(=O)c1ccccc1)C(=O)N1C[C@@H](Sc2ccccc2)C[C@H]1C(=O)O (some centres not stated)
activity change, negative = inhibition [4]: -0.415% [at 23.6 µM] | activity change, negative = inhibition [3]: 13.2% [at 23.8 µM] | activity change, negative = inhibition [2]: 2.18% [at 23.6 µM]

CC(=O)SC[C@@H](Cc1ccccc1)C(=O)NCC(=O)OCc1ccccc1
Potency [4]: inactive | Potency [3]: inactive | Potency [2]: inactive

CC(C)c1ccccc1
Potency [4]: inactive | Potency [3]: inactive | Potency [2]: inactive

COc1cc(Cl)ccc1Oc1ccc(Cl)cc1Cl
Potency [4]: inactive | Potency [3]: inactive | Potency [2]: inactive

CCCCCCOc1ccccc1C(N)=O
Potency [4]: inactive | Potency [3]: inactive | Potency [2]: inactive

CCCCNc1ccc(C(=O)OCCN(CC)CC)cc1
Potency [4]: 30.9 µM (active) | Potency [3]: 2.45 µM (active) | Potency [2]: inactive

CCCCCCCCCCCCCC[P+](CCCC)(CCCC)CCCC
Potency [4]: 31.6 µM (active) and 39.9 µM (active) | Potency [3]: 35.4 µM (active) and 63.3 µM (active) | Potency [2]: inactive

Cc1cc(=O)oc2cc(O[C@@H]3SC[C@@H](O)[C@H](O)[C@H]3O)ccc12
Potency [4]: inactive | Potency [3]: inactive | Potency [2]: inactive

Nc1cccc2c(=O)[nH][nH]c(=O)c12
Potency [4]: inactive | Potency [3]: inactive | Potency [2]: inactive

CCCCCO
Potency [4]: inactive | Potency [3]: inactive | Potency [2]: inactive

CC(C)CCCCCCOC(=O)CCCCC(=O)OCCCCCCC(C)C
Potency [4]: inactive | Potency [3]: inactive | Potency [2]: inactive

Cc1c(C)c([N+](=O)[O-])c(C(C)(C)C)c([N+](=O)[O-])c1C
Potency [4]: inactive | Potency [3]: inactive | Potency [2]: inactive

N#CSCSc1nc2ccccc2s1
Potency [4]: inactive | Potency [3]: inactive | Potency [2]: inactive

CC(C)CCCC(C)NCCC(C)C (configuration not stated)
Potency [4]: inactive | Potency [3]: inactive | Potency [2]: inactive
